Records with an inconclusive call do not appear. Active and inactive are the calls of the source. The calls were made as follows: active = hit-call score of the fitted dose curve at least 0.9, where 1 is the maximum; inconclusive = response in the unintended direction; inactive = score below 0.9.

Sequence of human Cyclin-Dependent Kinase 6 (CDK6), CDK6 (gene 1021) (Q00534 whole entry, looked up): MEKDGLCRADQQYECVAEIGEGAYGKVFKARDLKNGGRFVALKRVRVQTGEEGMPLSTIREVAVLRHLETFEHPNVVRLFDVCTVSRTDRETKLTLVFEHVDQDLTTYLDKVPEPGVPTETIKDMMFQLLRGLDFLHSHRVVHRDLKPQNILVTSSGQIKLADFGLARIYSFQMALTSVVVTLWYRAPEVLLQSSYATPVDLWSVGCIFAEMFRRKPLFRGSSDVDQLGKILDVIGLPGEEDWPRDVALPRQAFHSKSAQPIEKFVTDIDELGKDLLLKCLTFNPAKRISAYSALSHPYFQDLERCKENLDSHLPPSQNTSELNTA

The target of the experiment is human Cyclin-Dependent Kinase 6 (CDK6), CDK6 (gene 1021) (UniProt Q00534). Description: NVS_ENZ_hCDK6: NovaScreen (NVS) Enzymatic Assay for human Cyclin-Dependent Kinase 6 (CDK6). On the procedure:
NVS_ENZ_hCDK6 is a biochemical, single-readout assay that uses extracted gene-proteins in a cell-free assay. Measurements were taken 1 hour after chemical dosing in a 384-well plate.NVS_ENZ_hCDK6 is one of one assay component(s) measured or calculated from the NVS_ENZ_hCDK6 assay. It is designed to make measurements of enzyme activity, a form of enzyme reporter, as detected with fluorescence intensity signals by Fluorescence and electrophoretic mobility shift technology.Data from the assay component NVS_ENZ_hCDK6 was analyzed into 1 assay endpoint. This assay endpoint, NVS_ENZ_hCDK6, was analyzed in the positive analysis fitting direction relative to DMSO as the negative control and baseline of activity. Using a type of enzyme reporter, loss-of-signal activity can be used to understand changes in the enzymatic activity as they relate to the gene CDK6. Furthermore, this assay endpoint can be referred to as a primary readout, because this assay has produced multiple assay endpoints where this one serves a enzymatic activity function. To generalize the intended target to other relatable targets, this assay endpoint is annotated to the kinase intended target family, where the subfamily is serine/threonine kinase.
Binding assays used specific radioligands (tritiated, iodinated) with non-radioactive competitive displacement ligands in agonist or antagonist protocols (as indicated) and various reference compounds and inhibitors to titrate specific binding to receptors and transporters. Most enzyme assays (CYPs, kinases, phosphatases, proteases, HDACs) used recombinant protein and specific substrates (fluorescence mostly, some colorimetric and radioactive) and inhibitors, followed by a biochemical separation of substrate and product. All assays for the biochemical HTS were initially run in duplicate at a single concentration (10 uM for CYP450 assays and 25 uM for all others). […] Each assay was run with positive and negative controls, and concurrent controls on every plate. The follow-up (secondary) screen tested active chemical-pairs in concentration series, as well as a few additional assays not tested in the primary screen, some selected negative inactives, and several cases re-run in the concentration series for confirmatory purposes.
As for `Nc1c(Cl)c(Cl)nc(C(=O)O)c1Cl`, the compound was called inactive.

Regarding `CN(C)[C@@H]1C(=O)C(C(N)=O)=C(O)[C@@]2(O)C(=O)C3=C(O)c4c(O)cccc4[C@@](C)(O)[C@H]3[C@H](O)[C@@H]12`, the AC50 was 23.1 µM (active).

As to `S=C([S-])NCCNC(=S)[S-].[Mn+2]`, the AC50 was 10.5 µM (active).

As to `S=C(S)NCCNC(=S)S.[Mn+2].[S-]C([S-])=NCCN=C([S-])[S-].[Zn+2]`, the AC50 was 9.65 µM (active).
